Experiment [1] concerns the target Luciferin 4-monooxygenase (Photinus pyralis) (UniProt P08659). The experiment is described as follows: qHTS assay to identify small molecule inhibitors of firefly luciferase (AID 1224835). Note: nearly all actives have a fitted effect of over 25% in size. Note: potency is the fitted concentration of half-maximal effect. In short, it runs like this:
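Inhibition of purified Photinus luciferase is measured by luminescence. Substrate levels (D-luciferin, ATP) sit at their KM values. Each compound is tested in a concentration series.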
A general note: In qHTS, concentration-response curves come from the screen itself.

Experiment [2] in a line: qHTS assay to identify small molecule agonists of the constitutive androstane receptor (CAR) signaling pathway - cell viability counter screen (AID 1224836). Note: series mostly up to about 92 µM; nearly all actives have a fitted effect of over 45% in size. In short, it runs like this: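 Cells were seeded and incubated 4 hrs. Compounds were added across 15 concentrations together with PK11195 at 0.75 uM final. Plates were incubated 23 hrs at 37 C. CellTiter-Fluor was added and fluorescence measured.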

Experiment [3] is described as follows: qHTS assay to identify small molecule antagonists of the constitutive androstane receptor (CAR) signaling pathway - cell viability counter screen (AID 1224837). Note: series mostly up to about 92 µM; nearly all actives have a fitted effect of over 45% in size. In short, it runs like this: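 Read-out: CellTiter-Fluor fluorescence after 23 hr at 37 C/5% CO2. Cells: HepG2 double-stable for hCAR and CYP2B6-2.2kb. Compounds tested at 15 concentrations in the presence of CITCO, final concentration 50 nM.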

The target in experiment [4] is Nuclear receptor subfamily 1 group I member 3 (Homo sapiens) (UniProt Q14994). The experiment is described as follows: qHTS assay to identify small molecule antagonists of the constitutive androstane receptor (CAR) signaling pathway (AID 1224838).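 Note: HepG2 cells stably expressing hCAR with CYP2B6 luciferase reporter stimulated by CITCO; nearly all actives have a fitted effect of over 40% in size.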 In short, it runs like this:
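Read-out: ONE-Glo luciferase luminescence after 30 min at room temperature. HepG2-CYP2B6-hCAR double-stable cells, compounds in 15-point titration plus 50 nM CITCO final, 24 h at 37 C/5% CO2.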

Experiment [5] shares this target. Description: qHTS assay to identify small molecule agonists of the constitutive androstane receptor (CAR) signaling pathway (AID 1224839). Note: nearly all actives have a fitted effect of over 15% in size. Note: potency is the fitted concentration of half-maximal effect. In outline:
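Cells were plated and incubated 4 hrs, then dosed with compounds at 15 concentrations. PK11195 was added to 0.75 uM final. After 24 hrs at 37 C, luciferase luminescence was measured.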

The nature of experiment [6]: qHTS assay to identify small molecule antagonists of the estrogen related receptor signaling pathway with the pleiotropic PPARgamma coactivator (PGC) from Tox21 10K library - cell viability counter screen (AID 1224840; active = well fitted cell-killing curve with a large enough effect in the repeat runs, not every such curve was filed as active; note: nearly all actives have a fitted effect of over 40% in size). In outline:
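Fluorescence read-out of CellTiter-Fluor viability reagent, added after cells had been exposed to compound in DMSO for 17.5 h at 37 C; 30 min development at 37 C/5% CO2. Cells: PGC/ERR line, 2,000/well.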

Experiment [7] in a line: qHTS assay to identify small molecule antagonists of the estrogen related receptor signaling pathway with the pleiotropic PPARgamma coactivator (PGC) from Tox21 10K library (AID 1224841; call rule not given here; note: actives are mostly falling curves and most rising ones were filed inactive; nearly all actives have a fitted effect of over 50% in size; note: potency is the fitted concentration of half-maximal effect). In outline: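 Luminescence read-out (One-Glo luciferase reagent, 30 min at room temperature) from PGC/ERR cells exposed to DMSO-dissolved test compounds for 18 h at 37 C; cells, 2,000 per well, had been preincubated 6 h before compound transfer.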

A short description of experiment [8]: qHTS assay to identify small molecule agonists of the estrogen related receptor signaling pathway with the pleiotropic PPARgamma coactivator (PGC) from Tox21 10K library (AID 1224842). Note: nearly all actives have a fitted effect of over 15% in size. Note: potency is the fitted concentration of half-maximal effect. In short, it runs like this:
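Luminescence from One-Glo (30 min, room temperature) measured after PGC/ERR cells had 18 h at 37 C with pinned compound (23 nL in DMSO). Cells had been seeded at 2,000 per well and pre-incubated 6 h.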

The target of experiment [9] is Thyrotropin receptor (Homo sapiens) (UniProt P16473). The experiment is described as follows: qHTS assay to identify small molecule agonists of the thyroid stimulating hormone receptor (TSHR) signaling pathway (AID 1224843; calls by dose curve; note: nearly all actives have a fitted effect of over 45% in size). In outline:
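Agonist activity read as cAMP rise via d2/cryptate HTRF competition, 1 h room-temperature detection, in HEK293 cells expressing TSHR. Fifteen-point titrations, each run in triplicate, with a 30 min room-temperature incubation beforehand.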

A short description of experiment [10]: qHTS assay to identify small molecule agonists of the hypoxia (HIF-1) signaling pathway - cell viability counter screen (AID 1224844; calls by dose curve; note: nearly all actives have a fitted effect of over 50% in size; note: potency is the fitted concentration of half-maximal effect). In short, it runs like this:
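CellTiter-Glo luminescence read-out, 30 min RT, taken in the same wells as the beta-lactamase HRE reporter assay; HRE-bla ME-180 cells, 0.5% dialyzed FBS, 17 hr compound treatment at 37C, 5% CO2.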

Where “and” joins values, the source holds several entries; their conditions need not be identical. Equal values may be shown once. Inconclusive results are not listed. The source holds several records for some structures; these can differ, active in one and inactive in another. Calls of active or inactive are those of the source. Unless noted, calls come from the whole dose curve; as a rule, active = well fitted curve in the direction sought with a large enough effect in the repeat runs; inconclusive = weak or mixed curves; inactive = no such curve, though single readings can be large; an effect the other way counts as inactive or inconclusive.

Sequence of Nuclear receptor subfamily 1 group I member 3 (Homo sapiens) (Q14994 whole entry, looked up): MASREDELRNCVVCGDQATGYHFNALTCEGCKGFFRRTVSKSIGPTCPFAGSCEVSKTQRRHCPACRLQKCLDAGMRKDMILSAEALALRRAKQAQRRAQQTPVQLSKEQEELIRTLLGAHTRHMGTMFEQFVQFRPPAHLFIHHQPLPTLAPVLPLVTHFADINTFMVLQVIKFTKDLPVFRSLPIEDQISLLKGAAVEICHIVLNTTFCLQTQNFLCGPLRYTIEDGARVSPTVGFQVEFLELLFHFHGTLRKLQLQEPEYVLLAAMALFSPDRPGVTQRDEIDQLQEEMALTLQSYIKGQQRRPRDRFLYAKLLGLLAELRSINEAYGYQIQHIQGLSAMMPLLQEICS
Sequence of Thyrotropin receptor (Homo sapiens) (P16473 whole entry, looked up): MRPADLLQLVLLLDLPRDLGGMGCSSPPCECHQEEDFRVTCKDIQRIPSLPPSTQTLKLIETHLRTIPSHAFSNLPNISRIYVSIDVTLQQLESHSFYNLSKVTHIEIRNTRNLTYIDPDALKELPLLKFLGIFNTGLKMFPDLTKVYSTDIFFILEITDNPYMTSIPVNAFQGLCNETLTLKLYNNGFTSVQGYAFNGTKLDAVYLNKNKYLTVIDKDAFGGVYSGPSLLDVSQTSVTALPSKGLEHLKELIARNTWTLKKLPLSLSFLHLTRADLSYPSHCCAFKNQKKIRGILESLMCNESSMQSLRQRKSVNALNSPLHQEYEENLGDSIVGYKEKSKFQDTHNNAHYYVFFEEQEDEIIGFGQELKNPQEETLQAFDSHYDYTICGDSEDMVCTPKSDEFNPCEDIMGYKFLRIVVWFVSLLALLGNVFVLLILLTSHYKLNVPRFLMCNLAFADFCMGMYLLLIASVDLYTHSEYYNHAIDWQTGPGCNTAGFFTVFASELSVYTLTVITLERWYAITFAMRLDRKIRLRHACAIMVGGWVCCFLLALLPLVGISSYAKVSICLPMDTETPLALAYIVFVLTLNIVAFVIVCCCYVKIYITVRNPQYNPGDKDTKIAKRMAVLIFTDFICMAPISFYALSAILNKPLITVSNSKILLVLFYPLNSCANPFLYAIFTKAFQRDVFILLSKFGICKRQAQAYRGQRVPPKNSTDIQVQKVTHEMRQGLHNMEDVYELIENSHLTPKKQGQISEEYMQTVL
Sequence of Luciferin 4-monooxygenase (Photinus pyralis) (P08659 whole entry, looked up): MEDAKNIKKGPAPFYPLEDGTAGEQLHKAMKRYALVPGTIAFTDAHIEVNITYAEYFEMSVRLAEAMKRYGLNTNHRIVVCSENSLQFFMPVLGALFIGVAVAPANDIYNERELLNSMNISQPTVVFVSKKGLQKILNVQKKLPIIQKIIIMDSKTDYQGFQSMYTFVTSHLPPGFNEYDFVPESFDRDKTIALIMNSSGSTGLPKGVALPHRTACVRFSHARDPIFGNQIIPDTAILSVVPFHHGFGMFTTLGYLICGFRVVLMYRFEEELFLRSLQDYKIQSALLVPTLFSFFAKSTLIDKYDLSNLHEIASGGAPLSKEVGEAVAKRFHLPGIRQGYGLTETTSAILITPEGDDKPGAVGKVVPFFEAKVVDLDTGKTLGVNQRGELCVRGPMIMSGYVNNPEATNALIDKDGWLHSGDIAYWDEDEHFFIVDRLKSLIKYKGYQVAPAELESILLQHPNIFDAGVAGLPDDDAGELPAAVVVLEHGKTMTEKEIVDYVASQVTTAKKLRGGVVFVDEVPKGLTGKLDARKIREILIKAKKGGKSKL

As to `CCN(CC)C(=O)Nc1ccc(OCC(O)CNC(C)(C)C)c(C(C)=O)c1` (configuration not stated), the Potency entry in experiment [1], in [2], in experiment [3], in experiment [4], in experiment [5] and in [6] was “inactive” each time. Also, the Potency entry in experiment [7], in [8], in experiment [9] and in experiment [10] was “inactive” in each case.
Turning to `Cc1occc(=O)c1OC(=O)C(C)C`, the Potency entry in experiment [1], in experiment [2], in [3], in experiment [4], in experiment [5] and in experiment [6] was “inactive” in each case. Also, the Potency result in experiment [7], in experiment [8], in experiment [9] and in experiment [10] was “inactive” each time.
For `CCC(C)(Oc1ccc(C2(c3ccc(OC(C)(CC)C(=O)O)cc3)CCCCC2)cc1)C(=O)O` (configuration not stated), the Potency entry in experiment [1], in [2], in experiment [3], in experiment [4], in [5] and in experiment [6] was “inactive” each time. For the same compound, the Potency result in experiment [7], in experiment [8], in [9] and in [10] was “inactive” in each case.
With `CNC1(C)C2CCC(C2)C1(C)C` (configuration not stated), the Potency entry in experiment [1], in [2], in experiment [3], in experiment [4], in experiment [5] and in experiment [6] was “inactive” each time. The Potency result in experiment [7], in experiment [8], in [9] and in [10] was “inactive” each time.
For the compound `O=C1CC2(CCCC2)CC(=O)N1CCCCN1CCN(c2ncccn2)CC1`, the Potency entry in experiment [1], in experiment [2], in [3], in [4], in experiment [5] and in experiment [6] was “inactive” in each case. Further, the Potency entry in experiment [8] and in [9] was “inactive” throughout. In addition, the Potency in experiment [7] was 19.3 µM (active) and inactive; in experiment [10] it was 4.36 µM (active) and inactive.
For the compound `C1COC(NC(C2CC2)C2CC2)=N1`, the Potency result in experiment [1], in experiment [2], in experiment [3], in experiment [4], in experiment [5] and in experiment [6] was “inactive” in each case. For the same compound, the Potency result in experiment [7], in experiment [8] and in experiment [9] was “inactive” each time.
With `CC1COC(=O)O1` (configuration not stated), the Potency entry in [1], in experiment [2], in [3], in [4], in experiment [5] and in experiment [6] was “inactive” in each case. Besides, the Potency entry in experiment [7], in [8], in [9] and in experiment [10] was “inactive” throughout.
Take `Cc1cccc([N+](=O)[O-])c1C(=O)O`: the Potency result in [1], in [2], in [3], in experiment [4], in experiment [5] and in [6] was “inactive” each time. Moreover, the Potency result in experiment [7], in experiment [8], in experiment [9] and in experiment [10] was “inactive” in each case.
For `CC(=O)CC(=O)Nc1ccc2[nH]c(=O)[nH]c2c1`, the Potency result in experiment [1], in [2], in experiment [3], in experiment [4], in [5] and in experiment [6] was “inactive” throughout. For the same compound, the Potency entry in experiment [7], in experiment [8], in experiment [9] and in experiment [10] was “inactive” each time.
Turning to `C=CC(=O)OCCCCCCCC`, the Potency entry in experiment [1], in experiment [2], in experiment [3], in experiment [4], in experiment [5] and in experiment [6] was “inactive” in each case. Also, the Potency entry in experiment [8], in experiment [9] and in [10] was “inactive” throughout. For the same compound, in experiment [7], the Potency is 13.7 µM (active).
In the case of `CO[Si](OC)(OC)c1ccccc1`, the Potency entry in experiment [1], in experiment [2], in experiment [3], in experiment [4], in experiment [5] and in [6] was “inactive” in each case. Also, the Potency entry in experiment [7], in [8], in [9] and in experiment [10] was “inactive” throughout.
With `Cc1cccc(O)c1C`, the Potency result in experiment [1], in experiment [2], in [3], in experiment [4], in experiment [5] and in experiment [6] was “inactive” each time. Further, the Potency result in [7], in [8], in experiment [9] and in experiment [10] was “inactive” each time.
Consider `CCCCOCCOC(=O)c1ccccc1C(=O)OCCOCCCC`, for which the Potency entry in [1], in [2], in experiment [3], in [4], in experiment [5] and in [6] was “inactive” throughout. Moreover, the Potency entry in [8], in [9] and in experiment [10] was “inactive” throughout. Moreover, the Potency in experiment [7] was 16.9 µM (active) and inactive.
Take `CC(C)CCOC(=O)c1ccc(N(C)C)cc1`: the results for the Potency in experiment [1], in [5] and in experiment [8] were 3.47 µM (active), 13.3 µM (active) and 10.6 µM (active), respectively. For the same compound, the Potency entry in experiment [2], in experiment [3], in experiment [4], in experiment [6], in [7] and in experiment [9] was “inactive” throughout. Further, in experiment [10], the Potency result is “inactive”.
In the case of `O=Cc1ccc(Cl)cc1`, the Potency entry in [1], in [2], in [3], in experiment [4], in experiment [5] and in experiment [6] was “inactive” in each case. Moreover, the Potency result in [7], in experiment [8], in experiment [9] and in experiment [10] was “inactive” each time.
For `N[C@@H]1CONC1=O`, the Potency entry in [1], in experiment [2], in experiment [3], in experiment [4], in experiment [5] and in [6] was “inactive” each time. Moreover, the Potency result in experiment [7], in [8], in experiment [9] and in experiment [10] was “inactive” in each case.
`COc1cc(C(=S)N2CCOCC2)ccc1O`: the Potency entry in experiment [1], in experiment [2], in [3], in experiment [4], in experiment [5] and in experiment [6] was “inactive” in each case. Moreover, the Potency entry in experiment [7], in experiment [8], in experiment [9] and in experiment [10] was “inactive” throughout.
For `O=S(=O)(O)c1ccc2nc(-c3ccccc3)[nH]c2c1`, the Potency in experiment [1] was 19 µM (active) and 12.3 µM (active); in experiment [10], 18.6 µM (active) and 10.7 µM (active). In addition, the Potency entry in [2], in experiment [3], in experiment [4], in experiment [5], in experiment [6] and in experiment [7] was “inactive” each time. Further, the Potency result in experiment [8] and in [9] was “inactive” in each case.
Take `CC(=O)OCC1=C(C(=O)O)N2C(=O)[C@@H](NC(=O)Cc3cccs3)[C@H]2SC1`: the Potency result in experiment [1], in experiment [2], in [3], in [4], in [5] and in [6] was “inactive” in each case. The Potency result in experiment [9] and in experiment [10] was “inactive” each time.
On to `CCC(CO)(CO)COCC(CC)(CO)CO`, for which the Potency entry in experiment [1], in experiment [2], in experiment [3], in experiment [4], in experiment [5] and in [6] was “inactive” in each case. For the same compound, the Potency result in experiment [7], in [8], in experiment [9] and in experiment [10] was “inactive” each time.
